PubChem BioAssay (Tox21)
Records with an inconclusive call do not appear. The source made the active and inactive calls. Unless noted, calls follow the shape of the dose curve; as a rule, active = well fitted curve in the direction sought with a large enough effect in the repeat runs; inconclusive = weak or mixed curves; inactive = no such curve, though single readings can be large; an effect the other way counts as inactive or inconclusive.

Assays:
[1] = qHTS assay to identify small molecule antagonists of the peroxisome proliferator-activated receptor delta (PPARd) signaling pathway - cell viability counter screen (AID 743213); also: nearly all actives have a fitted effect of over 50% in size
Method in brief: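 HEK293H PPARd UAS-bla cells, 5 h pre-incubation, compound + L165041 300 nM final, 17 h 37 C; B/G FRET substrate 2 h RT; then CellTiter-Glo 30 min RT, luminescence.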

[2] = molecular target: Peroxisome proliferator-activated receptor delta (Homo sapiens) (UniProt Q03181); assay: qHTS assay to identify small molecule antagonists of the peroxisome proliferator-activated receptor delta (PPARd) signaling pathway (AID 743215; active = well fitted inhibition curve with a large enough effect in the signal ratio in the repeat runs, not every such curve was filed as active; the % refers to the signal ratio;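 also: cells stimulated with agonist L165041 at 300 nM final during compound exposure; series mostly up to about 62 µM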)
Method in brief: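 Plated HEK293H PPARd-bla cells rested 5 h at 37 C and 5% CO2. Compound, then agonist L165041 at 300 nM final, was added; 17 h at 37 C followed. Substrate loading, 2 h room temperature, fluorescence measured.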

[3] = molecular target: Bile acid receptor (Homo sapiens) (UniProt Q96RI1); assay: qHTS assay to identify small molecule antagonists of the farnesoid-X-receptor (FXR) signaling pathway (AID 743217; active = well fitted inhibition curve with a large enough effect in the signal ratio in the repeat runs, not every such curve was filed as active; the % refers to the signal ratio)
Method in brief: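 Screen of the Tox21 10K library in quantitative HTS format using FXR-UAS-bla HEK 293T reporter cells. Agonist chenodeoxycholic acid, 50 uM final, added with compounds; 16 h incubation at 37 °C; beta-lactamase FRET fluorescence measured.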

[4] = qHTS assay to identify small molecule agonists of the farnesoid-X-receptor (FXR) signaling pathway - cell viability counter screen (AID 743218); also: nearly all actives have a fitted effect of over 45% in size
Method in brief: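 Viability of FXR-bla HEK 293T cells is measured by ATP-based CellTiter-Glo luminescence following 16 h compound treatment at 37 C and a prior 2 h room-temperature beta-lactamase substrate step.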

[5] = molecular target: Bile acid receptor (Homo sapiens) (UniProt Q96RI1); assay: qHTS assay to identify small molecule agonists of the farnesoid-X-receptor (FXR) signaling pathway (AID 743220; active = well fitted activation curve with a large enough effect in the signal ratio in the repeat runs, not every such curve was filed as active; the % refers to the signal ratio)
Method in brief: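 FXR-UAS-bla HEK 293T cells carrying a UAS-driven beta-lactamase reporter were plated for 5 h at 37C/5% CO2, then exposed to DMSO-dissolved Tox21 10K compounds for 16 h at 37C. A LiveBLAzer B/G FRET substrate was loaded for 2 h at room temperature before fluorescence reading.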

[6] = qHTS assay to identify small molecule antagonists of the farnesoid-X-receptor (FXR) signaling pathway - cell viability counter screen (AID 743221; active = well fitted cell-killing curve with a large enough effect in the repeat runs, not every such curve was filed as active; also: nearly all actives have a fitted effect of over 50% in size)
Method in brief: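 Compound effects on cell number were measured as CellTiter-Glo luminescence in HEK 293T cells expressing FXR-UAS-bla, after 16 h at 37 C with 50 uM CDCA (final).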

[7] = molecular target: Vitamin D3 receptor (Homo sapiens) (UniProt P11473); assay: qHTS assay to identify small molecule agonists of the vitamin D receptor (VDR) signaling pathway (AID 743222; calls by dose curve)
Method in brief: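 Fluorescence from cleaved LiveBLAzer B/G FRET substrate served as readout. VDR-bla cells had been treated 16 h at 37C with test compounds in DMSO, following a 4 h settling period, and substrate was loaded for 2 h at RT.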

[8] = qHTS assay to identify small molecule agonists of the vitamin D receptor (VDR) signaling pathway - cell viability counter screen (AID 743224); also: series mostly up to about 63 µM; nearly all actives have a fitted effect of over 50% in size
Method in brief: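 Compounds were pin-transferred onto VDR-bla cells plated 4 h earlier; following 16 h incubation at 37C, cell viability was quantified by CellTiter-Glo luminescence after 30 min at room temperature.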

[9] = qHTS assay to identify small molecule agonists of the NFkB signaling pathway (AID 1159509; active = well fitted curve in the direction sought with a large enough effect in the signal ratio in the repeat runs, not every such curve was filed as active; the % refers to the signal ratio; also: series mostly up to about 61 µM)
Method in brief: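 Readout: FRET fluorescence, 405 nm excitation, 460/530 nm emission; beta-lactamase expression disrupts FRET. Cells: ME-180 stably carrying NF-kB-driven bla reporter. Compound exposure 5 hr, 37 C, 5% CO2.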

[10] = qHTS assay to identify small molecule agonists of the NFkB signaling pathway - cell viability counter screen (AID 1159515; calls by dose curve; also: series mostly up to about 61 µM; nearly all actives have a fitted effect of over 55% in size)
Method in brief: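 Parallel cytotoxicity counter screen in ME-180 cells carrying an NFkB-response-element beta-lactamase reporter, 2,000 cells/well. Compound exposure lasted 5 hr at 37 C, 5% CO2. Cell viability was quantified by CellTiter-Glo luminescence.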

[11] = qHTS assay to identify small molecule agonists of the endoplasmic reticulum stress response signaling pathway (AID 1159516; active = well fitted activation curve with a large enough effect in the signal ratio in the repeat runs, not every such curve was filed as active; the % refers to the signal ratio)
Method in brief: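 Using a HeLa line with an ESRE-driven beta-lactamase gene, agonist activity was measured by FRET substrate fluorescence (460 and 530 nm emission) after cells were treated with compounds for 5 hr at 37 C and 5% CO2.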

[12] = qHTS assay to identify small molecule agonists of the endoplasmic reticulum stress response signaling pathway - cell viability counter screen (AID 1159517; calls by dose curve;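 also: HeLa cells carrying an ER stress response element beta-lactamase reporter; series mostly up to about 61 µM; nearly all actives have a fitted effect of over 50% in size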)
Method in brief: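 Cytotoxicity of test compounds toward ESRE-bla HeLa cells was assessed after 5 hr exposure. The luminescent CellTiter-Glo signal was measured 30 min after reagent addition.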

[13] = molecular target: Nuclear receptor ROR-gamma (Homo sapiens) (UniProt P51449); assay: qHTS assay to identify small molecule antagonists of the retinoid-related orphan receptor gamma (ROR-gamma) signaling pathway (AID 1159521)
Method in brief: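 Screening format: cell-based luciferase reporter in CHO cells with doxycycline-inducible RORγ. Compound pre-exposure lasts 2 h, doxycycline is 1 uM final, induction runs 16 h at 37 C, and ONE-Glo luminescence is read.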

[14] = qHTS assay to identify small molecule agonists of the AP-1 signaling pathway (AID 1159526; calls by dose curve)
[15] = qHTS assay to identify small molecule agonists of the RXR signaling pathway - cell viability counter screen (AID 1159529)
Method in brief: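 Viability read-out for the RXR-alpha agonist qHTS: luminescent CellTiter-Glo signal after 30 min at RT. HEK 293T bla reporter cells, 2% charcoal-stripped FBS, 16 hr compound incubation; tetraoctyl ammonium bromide as cytotoxic control.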

[16] = molecular target: Vitamin D3 receptor (Homo sapiens) (UniProt P11473); assay: qHTS assay to identify small molecule antagonists of the vitamin D receptor (VDR) signaling pathway (AID 743223; active = well fitted inhibition curve with a large enough effect in the signal ratio in the repeat runs, not every such curve was filed as active; the % refers to the signal ratio)
Method in brief: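 Beta-lactamase activity in VDR-bla cells is measured by FRET substrate fluorescence (2 h, room temperature) after cells spend 16 h at 37C with test compound and 3 nM final 1alpha,25-dihydroxyvitamin D3.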

[17] = qHTS assay to identify small molecule agonists of the AP-1 signaling pathway - cell viability counter screen (AID 1159525; calls by dose curve; also: nearly all actives have a fitted effect of over 55% in size)
Method in brief: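 Each titration point was normalised to DMSO and tetra n-octyl ammonium bromide controls. The read was Cell Titer Glo luminescence after 30 min at RT, following 5 h compound exposure of ME-180 AP-1-bla cells at 37 °C.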

[18] = qHTS assay to identify small molecule antagonists of the vitamin D receptor (VDR) signaling pathway - cell viability counter screen (AID 743225); also: nearly all actives have a fitted effect of over 50% in size
Method in brief: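 In this counter screen, VDR-bla HEK 293T cells receive test compound plus 3 nM final calcitriol for 16 h at 37C. Room-temperature steps of 2 h with the beta-lactamase substrate, then 30 min with CellTiter-Glo, precede the luminescence read.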

[19] = molecular target: Retinoic acid receptor RXR-alpha (Homo sapiens) (UniProt P19793); assay: qHTS assay to identify small molecule agonists of the RXR signaling pathway (AID 1159527; calls by dose curve; also: nearly all actives have a fitted effect of over 35% in size)
Method in brief: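 Fluorescence ratio readout (460 vs 530 nm) from GeneBLAzer RXR-alpha HEK 293T cells after 16 hr compound treatment; cells seeded 5 hr beforehand in low-serum, charcoal-stripped medium.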

[20] = qHTS assay to identify small molecule antagonists of the retinoid-related orphan receptor gamma (ROR-gamma) signaling pathway - cell viability counter screen (AID 1159520); also: nearly all actives have a fitted effect of over 50% in size
Method in brief: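 Tet-on ROR gamma CHO cells (1,000/well) were plated 4 hr, given compounds in DMSO for 2 hr at 37 C, then induced with 1 uM final doxycycline for 16 hr. Viability was read as ATP by CellTiter-Glo luminescence after 30 min.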

Measured: Potency

Bile acid receptor (Homo sapiens), sequence (Q96RI1 whole entry, looked up): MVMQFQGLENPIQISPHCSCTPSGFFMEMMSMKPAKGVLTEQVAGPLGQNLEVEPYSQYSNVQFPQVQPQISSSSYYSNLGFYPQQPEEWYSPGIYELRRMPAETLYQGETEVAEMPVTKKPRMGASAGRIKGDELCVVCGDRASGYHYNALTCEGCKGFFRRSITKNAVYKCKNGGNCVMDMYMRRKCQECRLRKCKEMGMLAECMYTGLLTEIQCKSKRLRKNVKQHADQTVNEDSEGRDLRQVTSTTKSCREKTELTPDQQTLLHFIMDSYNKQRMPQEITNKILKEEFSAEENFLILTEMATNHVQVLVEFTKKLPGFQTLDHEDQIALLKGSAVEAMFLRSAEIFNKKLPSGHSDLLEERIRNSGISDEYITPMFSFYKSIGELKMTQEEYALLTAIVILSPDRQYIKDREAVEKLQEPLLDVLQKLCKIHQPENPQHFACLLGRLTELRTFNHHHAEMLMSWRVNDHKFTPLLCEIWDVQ
Retinoic acid receptor RXR-alpha (Homo sapiens), sequence (P19793 whole entry, looked up): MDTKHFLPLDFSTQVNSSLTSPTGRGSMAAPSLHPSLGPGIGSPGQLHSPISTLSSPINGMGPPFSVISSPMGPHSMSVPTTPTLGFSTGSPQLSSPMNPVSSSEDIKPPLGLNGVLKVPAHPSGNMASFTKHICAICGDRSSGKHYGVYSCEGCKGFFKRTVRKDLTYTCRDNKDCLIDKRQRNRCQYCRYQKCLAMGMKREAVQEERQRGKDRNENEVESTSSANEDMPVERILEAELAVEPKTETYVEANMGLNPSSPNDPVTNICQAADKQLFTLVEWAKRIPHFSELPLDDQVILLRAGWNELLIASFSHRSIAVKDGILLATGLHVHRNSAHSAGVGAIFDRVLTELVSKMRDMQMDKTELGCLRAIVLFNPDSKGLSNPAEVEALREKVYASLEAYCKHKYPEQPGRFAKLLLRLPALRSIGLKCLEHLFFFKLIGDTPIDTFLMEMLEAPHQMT
Vitamin D3 receptor (Homo sapiens), sequence (P11473 whole entry, looked up): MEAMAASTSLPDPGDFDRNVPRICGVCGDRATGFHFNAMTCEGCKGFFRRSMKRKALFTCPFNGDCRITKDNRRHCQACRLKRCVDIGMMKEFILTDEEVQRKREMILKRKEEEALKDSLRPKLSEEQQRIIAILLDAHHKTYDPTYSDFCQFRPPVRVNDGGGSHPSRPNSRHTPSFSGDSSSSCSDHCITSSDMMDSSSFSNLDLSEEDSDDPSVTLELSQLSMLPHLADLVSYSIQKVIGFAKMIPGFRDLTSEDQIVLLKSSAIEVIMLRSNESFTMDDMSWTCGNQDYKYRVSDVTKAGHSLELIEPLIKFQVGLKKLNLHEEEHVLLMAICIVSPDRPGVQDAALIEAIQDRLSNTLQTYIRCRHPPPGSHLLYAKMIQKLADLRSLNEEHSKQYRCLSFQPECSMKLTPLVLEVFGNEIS
Peroxisome proliferator-activated receptor delta (Homo sapiens), sequence (Q03181 whole entry, looked up): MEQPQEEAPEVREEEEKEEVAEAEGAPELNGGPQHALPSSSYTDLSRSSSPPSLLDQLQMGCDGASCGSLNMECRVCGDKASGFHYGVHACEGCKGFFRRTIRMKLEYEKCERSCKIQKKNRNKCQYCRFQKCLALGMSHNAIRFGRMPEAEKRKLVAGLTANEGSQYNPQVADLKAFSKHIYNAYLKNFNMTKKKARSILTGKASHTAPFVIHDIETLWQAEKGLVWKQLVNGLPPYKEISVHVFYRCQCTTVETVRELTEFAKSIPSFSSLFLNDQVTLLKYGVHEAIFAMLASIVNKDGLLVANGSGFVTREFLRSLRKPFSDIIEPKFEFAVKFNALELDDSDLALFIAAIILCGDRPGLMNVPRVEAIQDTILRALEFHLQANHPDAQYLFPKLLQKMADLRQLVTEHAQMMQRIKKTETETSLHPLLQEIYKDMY

NC(=O)c1cc[n+](CC2=C(C(=O)[O-])N3C(=O)[C@@H](NC(=O)Cc4cccs4)[C@H]3SC2)cc1
not listed: [16] | [17] | [18] | [19] | [20]
inactive: all other assays above

CC(=O)S[C@H](C(=O)N[C@H]1Cc2ccccc2[C@H]2CCC[C@@H](C(=O)O)N2C1=O)C(C)C
not listed: [2] | [18] | [19] | [20]
inactive: all other assays above

C[Si](C)(C)O[Si](C)(C)O[Si](C)(C)C
not listed: [3] | [5] | [6] | [15] | [17] | [19] | [20]
inactive: all other assays above

C=CC(C)(O)CC/C=C(/C)CCC=C(C)C (stereo not drawn)
not listed: [4] | [7] | [15] | [16] | [17] | [19] | [20]
inactive: all other assays above

CCC(=O)O[C@@H]1C[C@H]2CC[C@]1(C)C2(C)C
not listed: [3] | [4] | [5] | [14] | [16] | [18] | [20]
inactive: all other assays above

CCOc1ccc(NC(C)=O)cc1N
not listed: [3] | [5] | [12] | [19]
inactive: all other assays above

COc1ccc(C(=O)c2ccc(C)cc2)c(O)c1
not listed: [1] | [3] | [4] | [5] | [7] | [12] | [19] | [20]
inactive: all other assays above

CCc1c(C)[nH]c2c1C(=O)C(CN1CCOCC1)CC2 (stereo not drawn)
not listed: [12] | [14] | [18]
inactive: all other assays above

CC/C=C\CCO
not listed: [2] | [4] | [9] | [13] | [15] | [16] | [19]
inactive: all other assays above

CCCCCCC/C=C/C=O
not listed: [2] | [3] | [5] | [7] | [12] | [15] | [19]
inactive: all other assays above

CCC(=O)O[C@]1(C(=O)COC)[C@@H](C)C[C@H]2[C@@H]3CCC4=CC(=O)C=C[C@]4(C)C3(F)[C@@H](O)C[C@@]21C (stereo partly drawn)
not listed: [6] | [7] | [12] | [18] | [19] | [20]
inactive: all other assays above

COc1ccc(/C=C/c2cc(OC)cc(=O)o2)cc1
not listed: [1] | [4] | [12] | [19]
inactive: all other assays above

CC(=O)c1ccc(Cl)c(Cl)c1Cl
not listed: [2] | [3] | [5] | [7] | [12] | [16] | [18] | [19]
inactive: all other assays above

c1ccc(CN(Cc2ccccc2)Cc2ccccc2)cc1
not listed: [2] | [3] | [5] | [8] | [12] | [15] | [19]
inactive: all other assays above

CC(O)C(C)O (stereo not drawn)
not listed: [1] | [3] | [4] | [5] | [8] | [12] | [16] | [19]
inactive: all other assays above

CC(C)=CCCC(C)C=O (stereo not drawn)
not listed: [2] | [8] | [12] | [16] | [17] | [19] | [20]
inactive: all other assays above

CCCCCCCCCCCCCCCCC(=O)O
not listed: [12] | [14] | [16] | [18]
inactive: all other assays above

Nc1ncnc2c1ncn2[C@@H]1O[C@H](CO)[C@@H](O)[C@H]1O
not listed: [2] | [12] | [19]
inactive: all other assays above

C=CC(=O)NC(C)(C)C
not listed: [2] | [4] | [6] | [7] | [8] | [12] | [19]
inactive: all other assays above

CC/C=C/CCO
not listed: [2] | [8] | [9] | [13] | [16] | [18] | [19]
inactive: all other assays above

C=CC(O)CCCCC (stereo not drawn)
not listed: [2] | [8] | [12] | [16] | [19] | [20]
inactive: all other assays above

CCCCCCCCCCCCN1CCOCC1
not listed: [3] | [5] | [12] | [16] | [19] | [20]
inactive: all other assays above
